ELG1 repair inh = inhibitors of ELG1-dependent DNA repair in HEK293T cells; HEK293T ELG1-luciferase reporter, luminescence, 16 h; DNA damage induced by 5-fluorouridine; Potency, µM (highest dose often 46.1 µM), for the others: at the top dose activity change, negative = inhibition, usual class: inhibitors; 330,000 compounds, 2.3% hits; AID 504467; also: % is scaled to controls: 0 for no effect and ±100 for the full control effect; nearly all actives have a fitted effect of over 55% in size
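Reporter activity after DNA damage by 5-fluorouridine is monitored. Compound-treated cells incubate 16 hr at 37 °C, then ONE-Glo is added for 30 min before luminescence reading.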
ELG1 genotox = inducers of genotoxicity in HEK293T ELG1-luciferase cells; HEK293T ELG1-luciferase reporter, luminescence, 16 h; Potency, µM (doses to about 46 µM), for the others: at the top dose activity change, positive = activation, hits mostly activators; 330,000 compounds, 1.3% hits; also: % of control where 0% means no effect; nearly all actives have a fitted effect of over 60% in size
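Cells (2,000/well) expressing the ELG1-luciferase fusion are dosed by pin tool and kept 16 hr at 37 °C, 5% CO2. Signal comes from ONE-Glo luciferase reagent after 30 min at room temperature.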
Rab9 prom act = Rab9 promoter activation. Huh7 Rab9 promoter-luciferase reporter, luminescence, 24 h. Potency, µM (series often up to 9.22 µM), for the others: top-dose activation, negative = inhibition, hits mostly activators. 320,000 compounds, 2.8% hits. AID 485297; also: % of control where 0% means no effect; nearly all actives have a fitted effect of over 60% in size
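Huh7 cells stably carrying Rab9 promoter–luciferase reporter, plated 1500 cells/well, compound added after 2 h and incubated 24 h at 37 °C; luciferase luminescence then read after 10 min with detection reagent.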
SMN2 splice up = increases expression of the SMN2 splice variant; HEK293 SMN2-luciferase splicing reporter, luminescence, 30-36 h; Potency, µM (series often up to 46.1 µM), for the others: at the top dose activity change, positive = activation, most hits filed as activators; 210,000 compounds, 2.8% hits; AID 1458; also: % of control where 0% means no effect; nearly all actives have a fitted effect of over 55% in size
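HEK293 cells carry an SMN2 […]–luciferase reporter in which exon 7 inclusion puts luciferase in frame. Cells were plated 10-12 h before compound addition, then incubated 30-36 h at 37C. ONE-Glo luminescence was read; sodium butyrate at 4.5 mM final served as control.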
FLuc counter = inhibits or activates purified firefly luciferase, miR-21 counter-screen. P08659. purified FLuc, Km substrates, luminescence inhibition. Potency, µM (doses to about 57.5 µM), without a hit: at the top dose activity change, negative = inhibition, actives largely listed as inhibitors. 360,000 compounds, 6.9% hits. AID 588342;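 also: plate controls were vehicle for no effect and reference inhibitor for full effect; nearly all actives have a fitted effect of over 55% in size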
Target sequence (P08659 whole entry, looked up): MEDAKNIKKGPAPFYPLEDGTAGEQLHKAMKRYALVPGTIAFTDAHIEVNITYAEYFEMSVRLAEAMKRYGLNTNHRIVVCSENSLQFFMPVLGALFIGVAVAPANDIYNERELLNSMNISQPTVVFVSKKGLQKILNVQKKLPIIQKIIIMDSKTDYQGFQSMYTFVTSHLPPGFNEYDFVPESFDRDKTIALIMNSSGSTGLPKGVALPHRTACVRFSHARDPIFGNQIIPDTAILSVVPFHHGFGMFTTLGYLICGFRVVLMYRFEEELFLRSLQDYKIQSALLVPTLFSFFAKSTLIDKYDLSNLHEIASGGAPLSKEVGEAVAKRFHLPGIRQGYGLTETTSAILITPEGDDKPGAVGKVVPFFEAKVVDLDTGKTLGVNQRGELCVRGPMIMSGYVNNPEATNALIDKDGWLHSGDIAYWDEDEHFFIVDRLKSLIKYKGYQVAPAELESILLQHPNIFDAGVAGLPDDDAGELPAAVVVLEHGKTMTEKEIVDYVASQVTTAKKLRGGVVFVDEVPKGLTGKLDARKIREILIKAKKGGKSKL
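Biochemical qHTS of compounds, final roughly 60 µM downward over six points, against 10 nM purified firefly luciferase using Km concentrations of substrates (10 uM D-luciferin, 10 uM ATP) in Tris acetate pH 7.5 buffer; luminescence output.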
NPC1 promoter act = NPC1 promoter activation; Huh7 NPC1 promoter luciferase reporter, 24 h; Potency, µM (highest dose often 9.22 µM), inactives show at the top dose activation, hits mostly activators; 320,000 compounds, 2.4% hits; AID 485313; also: % of control where 0% means no effect; nearly all actives have a fitted effect of over 60% in size
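Stable NPC1-promoter luciferase Huh7 line; cpd (DMSO) 24 h, 37 °C, 5% CO2; Amplite luciferase reagent 10 min RT; luminescence readout. qHTS format.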
Numbers without * were called inactive; ? = inconclusive; . = no result given; [ ] = remark or other dose. Compounds with a hit are over-represented: about 9.3% of the library has one in this group of screens. Calls follow the shape of the dose curve; as a rule, active = well fitted curve in the direction sought with a large enough effect; inconclusive = small, poorly fitted or top-dose-only effect, or another doubt; inactive = no such curve, though single readings can be large; an effect the other way counts as inactive or inconclusive. Potency is read from the fitted curve at half-maximal effect.

SMILES	ELG1 repair inh	ELG1 genotox	Rab9 prom act	SMN2 splice up	FLuc counter	NPC1 promoter act
COc1ccc(N2CCN(c3cc(C)nc4ccc(OC)cc34)CC2)cc1	13µM*	-7.1%	-2.8%	.	-1.1%	1.3%
Cc1ccc(C(=O)NNC(=S)NC(=O)c2ccco2)cc1	?	0.7%	0.1%	-28.5%	?	-11.5%
CC(=C\c1ccccc1)/C=C1/SC(=S)N(C(C(=O)O)C(C)C)C1=O (centres undefined)	4.4%	0.1%	1.0%	-2.5%	26.9µM*	1.1%
N=C1S/C(=C\c2ccccc2F)C(=O)N1c1ccc(F)cc1	29.2%	0.4%	-3.3%	7.3%	0.6%	-0.5%
O=C(N/N=C/c1sc(N2CCOCC2)nc1-c1ccccc1)c1cccc(S(=O)(=O)N2CCCC2)c1	5.17µM*	-14.5%	-43.0%	-93.2%	-1.9%	-41.9%
CC(=O)[C@@H]1[C@@H](C)N(Cc2ccccc2)C(=O)N[C@H]1c1ccccc1	.	.	.	-5.2%[9.22 µM]	.	.
O=C(Nc1nc2cc3c(cc2s1)OCO3)c1cccc(N2C(=O)CCC2=O)c1	?	7.5%	29.0%	.	0.953µM*	24.4%
Cn1c(C(=O)NCc2ccccc2)cc2oc3ccccc3c21	?	7.0%	?	31.6µM*	13.5µM*	17.1%
O=[n+]1c2c(n([O-])c3cc(F)c(N4CCCC4)cc31)CCCC2	?	9.9%	-5.9%	0.4%	?	5.8%
Cc1nc2ccccc2n1CC(=O)NC1CCCC1	-28.8%	-10.2%	1.3%	-16.1%	1.5%	-7.0%
CC(C)(C)[C@H]1COC(=O)CC/C=C\C[C@H](CC(=O)N(CCO)Cc2ccccc2)C(=O)N1	?	2.9%	.	.	.	.
COc1cccc(C(=O)Nc2cc(NC(=O)c3cccs3)ccc2C)c1	?	-13.8%	2.4%	.	12µM*	3.8%
CC(C)C(=O)Nc1nc2cc3c(cc2s1)OCO3	?	18.4µM*	?	-7.1%	13.5µM*	?
COc1ccc(C(c2nnnn2C2CCCC2)N2CCc3ccccc3C2)cc1OC (centres undefined)	-20.2%	0.0%	-0.5%	-8.8%	0.3%	-3.2%
O=C(N/N=C/c1ccccc1OC(F)F)c1cc(-c2ccncc2)nc2ccccc12	?	0.9%	-14.4%	-17.6%	?	-18.8%
O=C(Nc1ccc(OC(F)(F)F)cc1)c1cnccn1	?	?	2.82µM*	.	12µM*	1.78µM*
O=C1COc2ccc(C(=O)COC(=O)c3c(F)cccc3Cl)cc2N1	?	1.1%	-6.5%	.	?	-0.1%
O=C(CSc1ccc(-c2ccc(Br)cc2)nn1)N1CCOCC1	-24.8%	-5.8%	9.9%	-12.9%	15.1µM*	29.8%
CC(C)C1C(C#N)=C(N)Oc2n[nH]c(-c3cccs3)c21 (centres undefined)	-11.2%	-0.8%	-10.3%	1.9%	2.7%	-1.7%
O=C(NCCc1ccccc1)c1cc2ccccc2oc1=O	?	0.1%	7.5%	.	?	?
Cc1cc([N+](=O)[O-])nn1Cn1nc([N+](=O)[O-])cc1C	-1.3%	-0.4%	-1.6%	-4.7%	1.9%	-3.1%
O=C(O)COc1ccccc1/C=N/NC(=O)c1cc(-c2ccc(Cl)cc2)nc2ccccc12	8.5%	-0.3%	-1.5%	.	0.953µM*	-0.6%
CCN1CCN(C(=O)c2ccc(C(F)(F)F)cc2)CC1	4.2%	0.1%	7.7%	6.2%	-2.1%	-0.2%
O=C(Nc1nc(COc2ccccc2)cs1)C12CC3CC(CC(C3)C1)C2	?	?	23.4%	-68.8%	15.1µM*	12.2%
COc1ccc(/C=N/NC(=O)c2cc(C34CC5CC(CC(C5)C3)C4)[nH]n2)cc1O	?	?	-1.6%	-2.3%	15.1µM*	3.5%
O=C(CCN1CCC(c2ccccc2)C1)c1ccc2c(c1)OCCO2 (centres undefined)	-7.1%	4.9%	-18.5%	10.3%	-9.4%	-0.2%
COC(=O)c1sc(NC(=O)CSc2n[nH]c(N)n2)c(C(=O)OC)c1C	-3.5%	-2.2%	8.5%	-14.0%	-8.8%	2.1%

Screens (PubChem BioAssay)
